Results from PubChem BioAssay (Tox21).
Records with an inconclusive call do not appear. A number with no mark means an inactive call. Active and inactive are the calls of the source. Calls come from the whole dose curve; as a rule, active = well fitted cell-killing curve with a large enough effect in the repeat runs; inconclusive = weak or mixed curves, or effect the other way; inactive = flat fitted curve, though single readings scatter.

Assay: qHTS RealTime-Glo MT Cell Viability Assay in HepG2 cells - 40 hour (AID 1224870); note: nearly all actives have a fitted effect of over 50% in size
Conditions: RealTime-Glo luminescence; series mostly up to 76.8 µM; activity change, negative = cytotoxic: at the top concentration
Source text: National Center for Advancing Translational Sciences [NCATS]
NIH Chemical Genomics Center [NCGC]
U.S. Environmental Protection Agency [EPA]
National Institutes of Environmental Health Sciences [NIEHS]
National Toxicology Program [NTP]
U.S. Food and Drug Administration [FDA]
Measure of cell viability is critical in the cell-base assay. Analysis of cell viability is necessary for the characterization of cell responses to cytotoxic drugs and environmental stress. A RealTime-Glo MT Cell Viability Assay to monitor cell viability in real time of continues cell culture during 40 hours of compound treatment was used to screen Tox21 10K library compounds in HepG2 cells. The RealTime-Glo MT Cell Viability Assay is a nonlytic, homogeneous, bioluminescent method to measure cell viability in real time using a simple, plate-based method. The assay involves adding NanoLuc luciferase and a cell-permeant prosubstrate to cells in culture. Viable cells reduce the proprietary prosubstrate to generate a substrate for NanoLuc luciferase. This substrate diffuses from cells into the surrounding culture medium, where it is rapidly used by the NanoLuc Enzyme to produce a luminescent signal. The signal correlates with the number of viable cells, making the assay well suited for cytotoxicity studies.
Tox21 Assay Protocol Summary:
The mixture of HepG2 cell suspension and reagents were dispensed at 600cells/6 ul/well in 1536-well tissue culture treated black solid bottom plates using a Multidrop dispenser. After the assay plates were incubated at a 37 C/5% CO2 incubator for 5 hours, 23 nL of compounds dissolved in DMSO, positive and negative controls was transferred to the assay plate by a pintool work station. The plates were incubated at 37 C for 40 hours. The luminescence intensity were measured at 0h, 8h, 16h, 24h, 32h and 40h time points using ViewLux plate reader during compound treatment.
% is set by controls: 0 for no effect and ±100 for the full control effect; potency is the fitted concentration of half-maximal effect.

Row | Structure (SMILES) | activity change, negative = cytotoxic | Potency
1 | Cc1c(N)cccc1[N+](=O)[O-] | 0.727% | 
2 | CN1CCN(C(c2ccccc2)c2ccccc2)CC1 | 2.33% [at 35.3 µM] | 
3 | CCCCC(CC)COC(=O)COc1ccc(Cl)cc1Cl (stereo not given) | 0.593% | 
4 | Cc1cccc(C)c1NC(=O)CN(CC(=O)O)CC(=O)O | 1.99% [at 35.3 µM] | 
5 | O[C@@H](COc1cccc2ncccc12)CN1CCN(C2c3ccccc3[C@@H]3[C@H](c4ccccc42)C3(F)F)CC1 (stereo not given in full) | -24.2% [at 35.3 µM] | 
6 | CCN(CC)CCOC(=O)C(c1ccccc1)C1CCCCC1 (stereo not given) | -16.5% [at 35.3 µM] | 
7 | CCOC(=O)Cc1cccc2ccccc12 | -0.811% | 
8 | C1CCCNCCC1 | 13.1% | 
9 | C[C@@H]1C[C@H]2O[C@@]3(O[C@@H]2C(C)(C)O)[C@H](O)[C@@]2(C)[C@@H]4CC[C@H]5C(C)(C)[C@@H](O[C@@H]6OC[C@@H](O)[C@H](O)[C@H]6O)CC[C@@]56C[C@@]46CC[C@]2(C)[C@@H]13 | 0.617% [at 35.3 µM] | 
10 | O=CC1CC=CCC1 (stereo not given) | -8.05% | 
11 | O=C(O)C1(C(=O)O)CCC1.[NH2-].[NH2-].[Pt+2] | 0.0983% [at 35.3 µM] | 
12 | CC1(c2ccccc2)OC(C(=O)O)=CC1=O (stereo not given) | 1.76% [at 35.3 µM] | 
13 | CC1OC(=O)C(C)OC1=O (stereo not given) | -0.899% | 
14 | Brc1c2ccccc2c(Br)c2ccccc12 | 1.43% [at 6.97 µM] | 
15 | Nc1ccc([N+](=O)[O-])c(C(F)(F)F)c1 | -0.767% [at 35.3 µM] | 
16 | Cc1cc(C(=O)O)ccc1[N+](=O)[O-] | 0.769% | 
17 | CCCCO | -0.155% | 
18 | CCOc1ccc(N)c([N+](=O)[O-])c1 | -4.75% | 
19 | CCC(C)(C)CC | -2.07% | 
20 | C=C1C(=C/C=C2\CCC[C@]3(C)[C@@H]([C@H](C)/C=C/[C@@H](O)C4CC4)CC[C@@H]23)C[C@@H](O)C[C@@H]1O | -12.1% [at 35.3 µM] | 

Row | Structure (SMILES) | activity change, negative = cytotoxic | Potency
21 | C/C(=C(\CCOP(=O)(O)O)SC(=O)c1ccccc1)N(C=O)Cc1cnc(C)nc1N | -0.476% [at 6.97 µM] | 
22 | COc1cccc(N(C)C(=S)Oc2ccc3c(c2)CCCC3)n1 | -0.616% [at 35.3 µM] | 
23 | COC(=O)c1ccc(I)cc1S(=O)(=O)NC(=O)Nc1nc(C)nc(OC)n1 | -0.533% | 
24 | COc1ccc(C)cc1[N+](=O)[O-] | 0.976% | 
25 | Nc1cccc([N+](=O)[O-])c1 | -0.0242% | 
26 | Nc1cc(C(=O)O)c(O)c(S(=O)(=O)O)c1 | 0.941% | 
27 | Nc1cccc(S(=O)(=O)c2cccc(N)c2)c1 | 6.11% | 
28 | CCN(CC)CCNc1ccc(CNC=O)c2sc3ccc(OC)cc3c(=O)c12 |  | 17.4 µM (active)
29 | CC(C)OC(=O)C(C)N(C(=O)c1ccccc1)c1ccc(F)c(Cl)c1 (stereo not given) | -7.8% | 
30 | CC[N+](C)(CC)CCOC(=O)C(O)(c1ccccc1)C1CCCCC1 (stereo not given) | 3.26% [at 35.3 µM] | 
31 | O=C(OCCCCCCOC(=O)c1ccccc1)c1ccccc1 | -4.98% | 
32 | CC(C)(COC(=O)c1ccccc1)COC(=O)c1ccccc1 | 1.13% | 
33 | Cn1c(=O)cc(Oc2ccc(F)cc2F)c2cnc(NCC(C)(C)O)nc21 | 0.128% | 
34 | COc1ccnc(CS(=O)c2nc3ccc(OC(F)F)cc3[nH]2)c1OC (stereo not given) | 0.0215% [at 35.3 µM] | 
35 | CCCCCCCCCCO[C@@H]1O[C@H](CO)[C@@H](O)[C@H](O)[C@H]1O | 0.0774% | 
36 | C#CCN(C)CCCOc1ccc(Cl)cc1Cl | -15.3% [at 35.3 µM] | 
37 | C=C(C)C(=O)OCCO | 1.96% | 
38 | CC(C)(C)Cl | -4.91% | 
39 | c1ccc(CNCCNCc2ccccc2)cc1 | 1.47% [at 35.3 µM] | 
40 | CCCCCCCCCOS(=O)(=O)O | 0.333% | 
